Data on 92 compounds can be found in PubChem BioAssay AID687014 (The Scripps Research Institute Molecular Screening Center, 2013).

The whole screen tested about 370,000 compounds, of which about 6,800 (1.8%) were called active.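 Rule for the calls: active = activation above a cutoff set at the mean of all screened compounds plus 3 SD (cut at about 10% in these data); inactive = the rest.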 The list comes from a sample in which actives are over-represented; it also holds similar structures and randomly drawn compounds.

The test system of this assay is Nuclear hormone receptor DAF-12 (Heterodera glycines), GAL4 fusion. The experiment in a line: hgDAF-12 GAL4 fusion reporter activation – cell-based, luminescence, HEK293, UAS-luciferase, primary screen (AID 687014).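 Note: 0% = DMSO wells and 100% = sodium butyrate wells.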 The settings on record: HEK293 GAL4-hgDAF12 UAS-luciferase reporter, agonist luminescence; at 6.8 µM; active compounds read high; normalized to butyrate control. On the technique in general: A reporter such as luciferase makes a cellular process visible.
For `CC(NC(=O)COC(=O)c1ccc2ccccc2n1)c1ccccc1` (configuration not stated), the activation is 5.11% (inactive). Under `Cc1cccc(OCC(=O)NC2CC(C)(C)NC(C)(C)C2)c1` stands 0.72% (inactive); under `CC(=O)O[C@@]1(C(C)=O)CCC2[C@H]3C=C(C)C4=CC(=O)CC[C@@]4(C)C3CC[C@]21C` (some centres not stated), -4.47% (inactive). Under `O=C(Nc1c(Cl)c(C2CC2)nn1-c1ccccc1)C(Cl)(Cl)Cl` stands -2.93% (inactive); under `Cc1csc(NC(=O)Nc2ccccc2[N+](=O)[O-])n1`, 25.4% (active). For `FC(F)(F)c1cccc(-c2cc3ccccc3nc2N2CCCC2)c1`, the activation is -1.35% (inactive). Take `CCC(C(=O)NC(C)(C)C)n1c(-c2ccccc2)nc2ccccc21` (configuration not stated): the activation was 0.22% (inactive). Regarding `CCOC(=O)c1cc(S(=O)(=O)NCCc2ccc(OC)c(OC)c2)cn1C`, the activation was 0.63% (inactive). Take `COc1ccc(S[C@]2(C(=O)N(C)C)CC(=O)N(c3ccc(OC)cc3)[C@@H]2c2ccc(OC)cc2)cc1`: the activation was -1% (inactive). Under `COc1ccc(CCc2nc(-c3cccs3)no2)cc1` stands 11.6% (active); under `CN1CCCCC(NC(=O)C(C)(C)C)C1=O` (configuration not stated), -0.75% (inactive); under `CCOc1ccc(-n2c(SCC(=O)Nc3cc(C)c(NC(=O)c4ccccc4)cc3OC)nnc2-c2cccc(Cl)c2)cc1`, -2.83% (inactive). Under `CN(C)[C@H]1CCN(c2cccc3c2S(=O)(=O)N2CC[C@H](C2)O3)C1` stands -1.45% (inactive); under `CC(=O)c1cc(C#N)c(SCC(=O)C(C)(C)C)nc1C`, 27.1% (active); under `O=c1c2cc([N+](=O)[O-])ccc2nc2n1CCC2`, -2.97% (inactive). As for `O=C(COC(=O)/C=C/c1ccc2c(c1)OCO2)NC1CCS(=O)(=O)C1` (configuration not stated), the figure is -2.83% (inactive); as for `COC(=O)c1cccc(Cn2ccc3ccc(-c4ccc5ccn(C(=O)c6ccccc6C)c5c4)cc32)c1`, 0.42% (inactive). `Cc1ccc(-n2ncc3c(=O)n(-c4ccc(C)c(C)c4)c(-c4ccco4)nc32)cc1`: the activation was 3.84% (inactive). `COc1cccc(/C=C/C(=O)Nc2ccc3c(c2)OCCO3)c1`: the activation is 16.9% (active). As for `O=C(NC(=S)NC1CCS(=O)(=O)C1)c1cccc([N+](=O)[O-])c1` (configuration not stated), the figure is 3.84% (inactive); as for `C[C@@H]1CN([C@H](C)CO)S(=O)(=O)c2ccc(C#C[C@@H](C)O)cc2O[C@@H]1CN(C)Cc1ccc(-c2ccccc2)cc1`, 2.28% (inactive).

In the case of `O=C(NC(=S)Nc1ccccc1C(=O)O)c1ccc(-c2ccc(Br)cc2)o1`, the activation is -2.39% (inactive). Under `CC(C)N1CCCCC(NC(=O)C(C)(C)C)C1=O` (configuration not stated) stands 0.58% (inactive); under `CCc1c(C)nc2cc(C)[nH]n2c1=O`, -1.41% (inactive). Under `NS(=O)(=O)c1ccc2nc(NC(=O)CS(=O)(=O)c3ccc(F)cc3)sc2c1` stands 2.11% (inactive); under `Cc1ccnc(NC(=O)CCNS(=O)(=O)c2ccc(C)c(C)c2)c1`, 17.1% (active). Turning to `O=S1(=O)c2ccc(Br)cc2OC[C@@H](Cc2ccccc2)N1Cc1cn(Cc2ccco2)nn1`, the activation is -2.95% (inactive). Under `CCCC(=O)NC(=S)Nc1ccc(CN2CCOCC2)cc1` stands 0% (inactive); under `O=C(Nc1ccc(-c2nnc(-c3ccccc3)o2)cc1)C1CCCO1` (configuration not stated), 13.7% (active). On to `O=C(CCS(=O)(=O)Cc1ccccc1F)NCCCN1CCCCC1`, for which the activation was 0.82% (inactive). Under `CCN(CC(=O)Nc1ccc(C)c(S(=O)(=O)N(C)C)c1)Cc1ccccc1` stands 2.76% (inactive). As for `Cc1c(Cl)cccc1NC(=S)NCC(O)c1ccccc1` (configuration not stated), the figure is 0.77% (inactive).

As to `CCC(=O)Nc1ccc2nn(-c3ccc(F)cc3)nc2c1`, the activation was 12.1% (active). For the compound `COc1ccc(C(=O)O/N=C(\N)c2ccccn2)cc1[N+](=O)[O-]`, the activation is 17.4% (active). Under `Cc1ccc2nc(CN(C)C(=O)[C@@H](Cc3ccccc3)NC(=O)[C@H]3O[C@@H](n4ccc(=O)[nH]c4=O)[C@H](O)[C@@H]3O)[nH]c2c1` stands -0.28% (inactive); under `CN1CCN(CCNC(=O)Nc2ccccc2[N+](=O)[O-])CC1`, 0.56% (inactive); under `COC(=O)[C@]12C[C@H](CC(=O)NCC34CC5CC(CC(C5)C3)C4)C(=O)N(Cc3ccc(Cl)cc3Cl)C1=C[C@H](COCc1ccccc1)O[C@@H]2C`, 1.95% (inactive). As for `N#Cc1ccc(N2Cc3ccccc3/C2=N/C(=O)Nc2ccc(Cl)cc2)cc1`, the figure is 2% (inactive); as for `CCNC(=O)C1(C)CCN(C(=O)c2ccccc2)C1` (configuration not stated), 2.75% (inactive). With `O=C(N[C@H](Cc1ccccc1)C(=O)N1CCCN(Cc2cccs2)CC1)[C@H]1O[C@@H](n2ccc(=O)[nH]c2=O)[C@H](O)[C@@H]1O`, the activation is -0.37% (inactive).

In the case of `COc1ccc(NC(=O)CN(Cc2ccccc2)S(C)(=O)=O)cc1OC`, the activation was 0.79% (inactive). Under `CC(C)(C)C1CCC(=NNC(=O)c2ccc(Br)o2)CC1` (configuration not stated) stands 11.6% (active); under `O=C(Nc1ccc2c(c1)OCO2)c1sc2cc(Cl)ccc2c1Cl`, -1.79% (inactive). Take `CC(C)N1CCCCC(NC(=O)c2ccc3ccccc3c2)C1=O` (configuration not stated): the activation is -0.24% (inactive). Consider `CC(=O)NC(c1cccc(F)c1)c1nc(-c2cccc(F)c2)cs1` (configuration not stated), for which the activation is 1.2% (inactive). Consider `CC1CCN(C(=S)c2ccc(-c3ccc(Cl)cc3Cl)o2)CC1`, for which the activation was -2.32% (inactive). Under `CCOC(=O)C1CSCCS(=O)(=O)N1Cc1ccc(Cl)cc1` (configuration not stated) stands -2.53% (inactive); under `Cc1nonc1C(=O)N/N=C/c1ccc(O)cc1`, 10.9% (active); under `O=C(Cn1nnc(-c2ccccc2)n1)NC(=O)NC1CCCC1`, 4.87% (inactive). Under `Cc1cccc(N2O[C@H]3C=CC2CCCC3)n1` stands -0.73% (inactive). Under `CC(=O)c1ccc(N2Cc3ccccc3C2)cc1` stands 12.2% (active); under `CC(C)C[C@H](NC(=O)C1CC(=O)N(c2ccc3c(c2)OCCO3)C1)C(=O)NC1CCCC1` (some centres not stated), -2.12% (inactive).

For `O=C(CN1CCc2cc3c(cc2C1)OCCCO3)Nc1ccccc1`, the activation was -3.88% (inactive). As for `O=C(Nc1ncccc1O)c1ccc(S(=O)(=O)N2CCCC2)cc1`, the figure is 26.2% (active); as for `COc1cc(NC(=O)CN(C)S(=O)(=O)c2ccc3nc(C)sc3c2)cc(OC)c1`, -1.83% (inactive); as for `CCS(=O)(=O)c1ccc(-c2cccc(NC(=O)c3ccc(Br)o3)c2)nn1`, 3.52% (inactive).

As to `Cc1cc2c(nc1C)CCCN2C`, the activation was 0.83% (inactive). As for `O=C(NNC(=S)NC1CCCCC1)c1ccccc1Cl`, the figure is -1.15% (inactive); as for `CCOC(=O)CNC(=O)N(C)[C@H]1C[C@H]2c3[nH]c4c(-c5ccc6c(c5)OCO6)cccc4c3CCN2C(=O)[C@H]1[C@H](C)O`, -1.8% (inactive); as for `O=C(CSCc1ccccc1)N1CCc2ccccc21`, 17.5% (active). For the compound `CCOC(=O)C(=O)N(Cc1ccccc1)c1ccccc1C(=O)Nc1cc(OC)ccc1OC`, the activation was -2.17% (inactive).

With `COc1ccc(C2Nc3ccccc3C(=O)N2Cc2cccs2)cc1COc1c(C)cccc1C` (configuration not stated), the activation is 1.89% (inactive). As for `CC(=O)c1cc(-c2ccc3ccccc3c2)c(=O)n2c1CCC2`, the figure is 0.58% (inactive); as for `NC(=O)c1nnsc1-c1ccc(-c2snnc2C(N)=O)cc1`, 2.87% (inactive); as for `O=C(NCCc1ccc(C(F)(F)F)cc1)c1ccc2c(c1)OCO2`, 0.07% (inactive). As for `Cc1ccnc(NC(=O)C2CCN(S(=O)(=O)c3c(C)c(C)cc(C)c3C)CC2)c1`, the figure is 14.9% (active); as for `COc1ccc(CN2CCCC(C(=O)c3ccc(Cl)cc3)C2)cc1Cn1cncn1` (configuration not stated), -0.88% (inactive). As for `CCn1c2ccccc2c2cc(CC(N)=O)ccc21`, the figure is -1.01% (inactive); as for `Cc1ccc(NC(=O)CN2CCC(C(N)=O)CC2)cc1[N+](=O)[O-]`, 0.92% (inactive); as for `O=C(N/N=C/c1cccc2cccnc12)[C@H]1C[C@@H]1c1ccccc1`, -1.03% (inactive). With `Cc1cc(=O)n2nc(N3CCCC(C(=O)N4CCN(C)CC4)C3)sc2n1` (configuration not stated), the activation is -0.62% (inactive). As for `O=C(NCCCN1CCOCC1)c1cc(-c2ccccc2F)no1`, the figure is 14.2% (active); as for `O=C(NC1CCCCCCC1)c1cccs1`, 2.58% (inactive); as for `O=C(CSc1nc2ccccc2s1)NN=Cc1ccc(O)cc1O`, -1.39% (inactive). For the compound `Cc1cc(=O)[nH]c(SCC(=O)Nc2ccc(Cl)cc2C)n1`, the activation is 1.76% (inactive).

With `COc1ccc(N(CC(=O)NCc2ccc(F)cc2)C(=O)CCC(=O)Nc2nccs2)cc1`, the activation was 1.39% (inactive). As for `Cc1noc(C)c1/C=N/Nc1ccc2ccccc2n1`, the activation was 12.8% (active). Consider `COC(=O)c1ccccc1-n1cc(COC(=O)NCCc2ccccc2)nn1`, for which the activation is 0.71% (inactive).

For the compound `COCCNC(=O)c1ccc2nc(Cc3ccc(OC)c(OC)c3)oc2c1`, the activation is 4.83% (inactive). Under `Cc1cc(Cl)ccc1-c1nc(NCCN(C)C)nc2ccsc12` stands 1.09% (inactive); under `FC(F)(F)c1cccc(NC(=S)OC2CCC23CCC(c2ccccc2)CC3)c1` (configuration not stated), 2.72% (inactive). Under `O=C(OCc1ccc(-c2ccccc2)cc1)c1cccc(O)c1` stands 7.53% (inactive); under `O=C(Nc1ccn(Cc2ccccc2)n1)c1n[nH]c([N+](=O)[O-])c1Cl`, 16.8% (active). Consider `COC(=O)C1=C(C)N(Cc2cccc(C(F)(F)F)c2)C(=NCc2ccccc2)NC1c1ccc(Cl)cc1` (configuration not stated), for which the activation is 4.18% (inactive). Consider `Cn1c(SCC(=O)NC2CCCCC2)nnc1-c1cc2ccccc2o1`, for which the activation is 4.2% (inactive). As for `O=[N+]([O-])c1cc(S(=O)(=O)N2CCCC2)ccc1NN=C1CCCC1`, the figure is 15.3% (active); as for `CCOC(=O)C1=C(C(=O)OCC)C2N(Cc3ccc(C#N)cc3)c3ccccc3[C@@]23C[C@@H](C(=O)OC)N(S(=O)(=O)c2ccc(F)cc2)C3=N1` (some centres not stated), 2.34% (inactive). For `CC(C)=CCN1CCN(Cc2ccc(Oc3ncccn3)cc2)CC1CCO` (configuration not stated), the activation was 3.6% (inactive). As for `Cc1cccc(-n2c(O)c(C=Nc3ccccc3N)c(=O)[nH]c2=O)c1`, the activation was 14.9% (active). Turning to `CC(=O)Nc1ccc(NC(=S)NC(=O)c2ccc([N+](=O)[O-])c(C)c2)cc1`, the activation is -2.56% (inactive).

For the compound `COc1ccc(OC)c(NC(=O)C2CCCN2S(=O)(=O)c2ccc3c(c2)CC(C)N3C(C)=O)c1` (configuration not stated), the activation is -2.45% (inactive).

On to `CC(C)(C)c1ccc(/C=C/C(=O)NCCCn2ccnc2)cc1`, for which the activation is 3.86% (inactive).
